Source: PubChem BioAssay (NCI)
About 83,000 compounds went through this panel and 20% of them were active in at least one assay; those are over-represented in the sample as a whole.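 Plates (96-well) were seeded with cells, treated with compound at one concentration, and incubated for 48 hours before percent growth was determined.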 Unmarked numbers belong to inactive results. Active and inactive are the calls of the source. The calls were made as follows: active = growth percent below 10; inactive = the rest.

Columns and labels:
Assay in all cases: NCI-60 one-dose screen, 48 h (100 = growth as untreated, 0 = no growth, -100 = all killed)
Conditions in all cases: 10 µM unless noted
NCI-H23 lung = test system: NCI-H23 lung
NCI-H226 lung = test system: NCI-H226 lung
NCI-H322M lung = test system: NCI-H322M lung
HOP-62 NSCLC = test system: HOP-62 NSCLC
NCI-H460 lung = test system: NCI-H460 lung
HOP-92 NSCLC = test system: HOP-92 NSCLC
NCI-H522 lung = test system: NCI-H522 lung
A549/ATCC NSCLC = test system: A549/ATCC NSCLC
786-0 renal = test system: 786-0 renal
COLO 205 colon = test system: COLO 205 colon
DU-145 prostate = test system: DU-145 prostate
K-562 leukemia = test system: K-562 leukemia
MALME-3M melanoma = test system: MALME-3M melanoma
MDA-MB-231 breast = test system: MDA-MB-231 breast
SF-268 CNS = test system: SF-268 CNS
SF-295 CNS = test system: SF-295 CNS
SF-539 CNS = test system: SF-539 CNS
UACC-257 melanoma = test system: UACC-257 melanoma
M14 melanoma = test system: M14 melanoma

Compound | growth (NCI-H23 lung) | growth (NCI-H226 lung) | growth (NCI-H322M lung) [%] | growth (HOP-62 NSCLC) | growth (NCI-H460 lung) | growth (HOP-92 NSCLC) | growth (NCI-H522 lung) | growth (A549/ATCC NSCLC) | growth (786-0 renal) | growth (COLO 205 colon) | growth (DU-145 prostate) | growth (K-562 leukemia) | growth (MALME-3M melanoma) | growth (MDA-MB-231 breast) | growth (SF-268 CNS) | growth (SF-295 CNS) | growth (SF-539 CNS) | growth (UACC-257 melanoma) | growth (M14 melanoma)
CC(C)(C)CC(C)(C)Nc1c(-c2ccc3c(c2)OCO3)nc2cnccn12 | 97.7% | 90.1% | 101 | 97.9% | 97.2% | 70.3% | 74.1% | 82.7% | 67.7% | 102% | 101% | 72% | 111% | 83.9% | 84.1% | 86.2% | 91.5% | 101% | 45.9%
CNC(=O)c1c(NC(=O)c2ccc(C(C)C)cc2)sc2c(CN(C)C)c(O)ccc12 | 101% | 95.2% | 94.2 | 98.9% | 38.7% | 64.7% | 77.8% | 115% | 83.9% | 97.6% | 97.4% | -7.46% (active) | 88.5% | 95% | 90.8% | 97.7% | 97.3% | 110% | 86.8%
COc1ccc(C(O)c2cc3c(N)c(C(=O)Nc4cccc(OC)c4)sc3nc2C)cc1 (centres undefined) | 30% | 45.9% | 38.8 | 26.5% | 1.65% (active) | 37% | -27.4% (active) | 9.44% (active) | 33.9% | -42.8% (active) | 6.75% (active) | 7.83% (active) | 52.3% | 12.1% | 27% | 3.76% (active) | -12% (active) | 49.7% | 11.8%
CC(C)CN(C(=O)c1ccc(Cl)cc1)c1c(N)n(CC(C)C)c(=O)[nH]c1=O | 95.8% | 98.7% | 103 | 90.6% | 88.4% | 80.6% | 98.8% | 98.8% | 91.4% | 122% | 112% | 103% | 102% | 96.1% | 92.3% | 84.7% | 43.7% | 103% | 109%
COc1cccc2cc(-c3cc4ccccc4[nH]3)/c(=N/C(=S)Nc3ccc(C)cc3)oc12 | 67.9% | 55.1% | 80.1 | 22% | 51.1% | -6.31% (active) | 84.8% | 79.9% | 59% | 99.4% | 66.4% | 80.4% | 66.6% | 39.4% | 72.3% | 79.5% | 45.7% | 103% | 95%
C[C@]12C[C@H]1CC[C@]1(C)[C@@H]2CC[C@@]23C[C@H](CC[C@H]21)[C@@](O)(CO)C3 | 98.5% | 96.8% | 94.2 | 109% | 94.3% | 92.9% | 87% | 99.6% | -80.1% (active) | 109% | 104% | 66.7% | 98.7% | 93.1% | 103% | 113% | 93% | 100% | -47.9% (active)
CCN(CC)S(=O)(=O)c1cccc([N+](=O)[O-])c1 | 102% | 85.3% | 104 | 74.5% | 99.5% | 87.9% | 72.3% | 65.3% | 89.4% | 102% | 117% | 96% | 99.2% | 105% | 93.4% | 94.4% | 98.9% | 67% | 84.9%
O=[N+]([O-])c1cccc(-c2nc(-c3ccc(Cl)cc3Cl)cn2-c2ccccc2)c1 | 20.8% | 18% | 157 | -75.4% (active) | -76.4% (active) | 12.6% | 12.8% | -32.9% (active) | -99.5% (active) | -36.5% (active) | -80.1% (active) | 43.5% | 128% | -14.6% (active) | 0.437% (active) | -74.3% (active) | 23.6% | -63.6% (active) | -71.6% (active)
NC(=O)c1ncn(C2OC(CO)C(O)C2O)n1 (centres undefined) | 89% | 87.6% | 86.5 | 71.8% | 104% | 79% | 79.6% | 96.3% | 91.6% | 94.4% | 85.1% | 61.1% | 93.8% | 103% | 98% | 99.9% | 97.6% | 97.7% | 92.8%
CC(C)(C)CC(C)(C)Nc1c(-c2ccc(C(F)(F)F)cc2)nc2cnccn12 | 82.4% | 92.5% | 103 | 92.7% | 89.5% | 82.6% | 67.4% | 83.1% | -12.3% (active) | 96% | 93% | 65.6% | 103% | 86% | 88.8% | 86.3% | 86% | 98.7% | -54.1% (active)
O=C(N/N=C/c1cccnc1)c1ccccc1Nc1cccc(C(F)(F)F)c1 | 94.2% | 109% | 85.6 | 77.5% | 102% | 72% | 81.8% | 42.4% | 83.7% | 105% | 91.1% | 41.5% | 65% | 118% | 76.6% | 64.7% | 96.7% | 75.3% | 73%
O=C(OCc1nc2nc(Cl)nc(N3CCOCC3)c2[nH]1)n1ccnc1 | 40.7% | -67.6% (active) | 65.4 | 30.4% | 3.6% (active) | -66.7% (active) | -66% (active) | 48.4% | -81.4% (active) | -65.3% (active) | 9.47% (active) | -7.19% (active) | 11% | -6.91% (active) | 5.74% (active) | 95.2% | -19.7% (active) | -71% (active) | -37.6% (active)
COc1ccc(Cl)cc1NC(=O)c1c(NC(=O)C(F)(F)C(F)(F)F)sc2c1CCCCC2 | -5.14% (active) | -5.37% (active) | 12 | -14.6% (active) | 3.45% (active) | -32.7% (active) | -0.0876% (active) | 7.89% (active) | -13.8% (active) | -32.9% (active) | 19.3% | 17.6% | -24.5% (active) | -18.6% (active) | 6.13% (active) | -25.2% (active) | 4.26% (active) | -16.5% (active) | 0.83% (active)
Cc1nc2sc(C(=O)Nc3ccccc3)c(N)c2cc1C(=O)c1ccc(C(F)(F)F)cc1 | 93.5% | 99.6% | 102 | 91.1% | 70.2% | 116% | 89.1% | 42.8% | 95.3% | 104% | 106% | 101% | 101% | 101% | 101% | 94.2% | 93.5% | 101% | 93.4%
COc1cc(NCC(C)(O)CN(CC(C)C)CC(C)C)c2nc(C)ccc2c1 (centres undefined) | 79.7% | 74.1% | 89.3 | 92.5% | 101% | 79.8% | 77.6% | 91% | 86.6% | 79.5% | 110% | 67.4% | 94% | 69.5% | 93.7% | 83.3% | 96.1% | 93.1% | 91.5%
O=C(Nc1ccc(Cl)cc1)Nc1ccc(Cl)c(Cl)c1 | -54.2% (active) | 16.3% | 23.7 | 40.8% | -9.05% (active) | 4.68% (active) | 0.643% (active) | 12.6% | 39.1% | -2.8% (active) | 10.7% | 4.12% (active) | -1.33% (active) | 37.6% | 36.1% | -50.7% (active) | -19.2% (active) | 43% | 22.8%
